# tim10-1 inh: growth inhibitors of tim10-1 mutant yeast, primary screen, luminescence, uHTS | S. cerevisiae tim10-1 ts strain growth, BacTiter-Glo, 24 h | inhibition, % at 20 µM | 2.2% of 330,000 active | AID 463190, 2010;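 active means inhibition of at least 40%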;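 further: mutant grown at 25 °C; 0% = DMSO wells with yeast and 100% = wells holding no yeast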
# TIM10 inh: growth inhibitors of isogenic TIM10 control yeast, primary screen, counter-screen for tim10-1 yeast inhibitor project, luminescence, uHTS; S. cerevisiae TIM10 strain growth, BacTiter-Glo luminescence, 24 h; inhibition, % at 10 µM; 1.4% of 330,000 active; AID 463195, 2010;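 active means inhibition of 40% or more at the single tested concentration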;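 further: wild-type TIM10 isogenic control strain grown at permissive 25 °C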
# NALP1 inh: NALP1 inflammasome inhibitors in reconstituted yeast, colorimetric, S. cerevisiae, triplicate retest. 0.61% of 280,000 active. S. cerevisiae NALP1/ASC/caspase-1 growth, X-gal OD620, 72 h. inhibition, % at 10 µM; in the data active means inhibition mostly above about 24%, no sharp cut-off; inactive means mostly below about 32%
# NLRP3 yeast inh: NALP3 inflammasome inhibitors in reconstituted yeast, primary screen, luminescence, uHTS; AID 2825, 2010; Yeast reconstituted NLRP3/ASC/caspase-1, beta-gal luminescence, 24 h; inhibition, % at 10 µM; 0.39% of 330,000 active;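 active means inhibition of 50% or more; inactive means inhibition below 50%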;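 further: plate controls were induced DMSO wells for no effect and uninduced yeast grown without galactose for full effect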
# tim23-1 inh: growth inhibitors of tim23-1 mutant yeast, primary screen, luminescence, uHTS | S. cerevisiae tim23-1 growth, BacTiter-Glo luminescence, 24 h | inhibition, % at 20 µM | 1.3% of 330,000 active | AID 463212, 2010;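 active means growth inhibition of the mutant yeast at or above 50%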;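 further: temperature-sensitive mutant grown at 25 °C; plate controls were DMSO-treated mutant yeast for no effect and medium wells lacking yeast for full effect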
# V-ATPase pH: regulators of yeast V-ATPase proton pumping, primary screen, pHLuorin cytosolic pH fluorescence; S. cerevisiae; response, % at 10 µM; 0.37% of 350,000 active; in the data active means response mostly above about 7.3%, no sharp cut-off; inactive means mostly below about 5.4%; further: actives read high
# tim10-1 conf: growth inhibitors of tim10-1 mutant yeast, confirmation, single concentration, luminescence, S. cerevisiae; shares compounds with tim10-1 inh; S. cerevisiae tim10-1 ts strain growth, BacTiter-Glo, 24 h; inhibition, % at 20 µM; 56% of 7,400 active;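 active means inhibition of yeast growth at or above a set limit in either of two repeat tests at 20 µM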;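 further: tim10-1 mutant grown at permissive 25 °C to find synthetic lethal compounds; 0% = DMSO yeast wells and 100% = medium wells without yeast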
# tim10 confirm: growth inhibitors of wild-type TIM10 yeast, confirmation, counter-screen for tim10-1 synthetic lethality project, single concentration, luminescence, S. cerevisiae; shares compounds with TIM10 inh; S. cerevisiae tim10 strain growth, BacTiter-Glo luminescence, 24 h; inhibition, % at 10 µM; 63% of 4,600 active;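 active means inhibition of yeast growth at or above a set limit in either of two replicates at 10 µM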;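 further: this counterscreen used the strain with wild-type TIM10; 0% = yeast with DMSO and 100% = medium wells lacking yeast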
# tim23-1 confirm: tim23-1 mutant yeast growth inhibitors, confirmation, luminescence, single concentration; shares compounds with tim23-1 inh; 83% of 4,400 active; inhibition, % at 20 µM; AID 463218, 2010; S. cerevisiae tim23-1 growth, BacTiter-Glo luminescence, 24 h;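 active means inhibition above about 39% in either of two replicate wells at 20 µM, limit read from the data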;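 further: temperature-sensitive tim23-1 mutant grown at 25 °C; 0% = DMSO wells with yeast and 100% = medium wells without yeast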
# * = called active by the depositor; . = no result given. Only some compounds are listed: those with a hit (about 4.2% of all), similar ones and a draw of the others.
SMILES,tim10-1 inh,TIM10 inh,NALP1 inh,NLRP3 yeast inh,tim23-1 inh,V-ATPase pH,tim10-1 conf,tim10 confirm,tim23-1 confirm
CC(C)(C)c1cc(C(=O)CCN2CCOCC2)cc(C(C)(C)C)c1O,77*,76*,19,21,74*,-6,76*,80*,56*
N/C(=N/OC(=O)c1ccccc1Cl)c1nonc1N,24,17,0,22,22,-2,.,.,.
CC(=O)OCCCN1c2ccccc2Nc2nnc(-c3ccccc3)cc21,47*,51*,2,23,51*,6,32*,30*,49*
O=C(Nc1cnccc1C(F)(F)F)NC1CCCCC1,13,11,-1,15,13,2,.,.,.
O=C(Nc1csc([N+](=O)[O-])c1)Nc1ccccc1Cl,51*,54*,.,27,66*,3,49*,67*,56*
O=C(ONC1=NCCCCC1)c1cccc([N+](=O)[O-])c1,61*,82*,-19,8,78*,0,38*,90*,69*
COc1ccc([C@H]2N[C@]3(CCCN(Cc4ccccc4)C3=O)[C@H]3C(=O)N(Cc4ccccc4)C(=O)[C@@H]23)cc1,.,.,.,.,.,4,.,.,.
CCC1CCC2(CC1)NC(=O)N(CC(=O)Nc1ccc(OC)c(Cl)c1)C2=O (centres undefined),16,9,.,21,24,-1,.,.,.
CSc1nc2ccc(NS(=O)(=O)c3ccc(Cl)s3)cc2s1,44*,47*,18,6,58*,3,32*,44*,78*
O=C(OCc1cn([C@@H]2CN(C(=O)C3CCCCC3)[C@@H](c3ccc(Cl)cc3)C[C@H]2O)nn1)c1ccccc1,.,.,.,.,.,0,.,.,.
Cc1cccc(NC(=S)NNC(=O)COc2ccc(Cl)cc2Cl)c1,46*,43*,-11,0,52*,3,32*,0,42*
O=c1c2c(-c3cccs3)csc2ncn1/N=C/c1ccccn1,56*,37,.,30,61*,4,60*,.,62*
Cc1ccc(C2=NS(=O)(=O)N(C)C(C(=O)Nc3cc(C)n(CC(=O)N4CCC(C)CC4)n3)=C2)cc1,-17,-5,10,-1,1,3,.,.,.
CCOC(=O)c1c2c(c(=S)n(-c3ccccc3)c1N)CCC2,54*,0,26,-4,58*,-5,37*,.,67*
COc1cccc(C(=O)Oc2c(CN3CCOCC3)cc(Cl)c3cccnc23)c1,43*,44*,14,37,51*,-2,34*,25,48*
NC(=O)CSc1nnc(-c2ccccn2)n1Cc1ccco1,9,5,25,9,0,-1,.,.,.
O=C(c1cc(-c2ccc(O)cc2)on1)N1CCN(c2ccc(F)cc2)CC1,49*,41*,5,27,52*,3,26,41*,46*
CC(C)(C)c1ccc(C(=O)Nc2cccc([N+](=O)[O-])c2)cc1,.,.,26,.,.,2,.,.,.
CC(=O)N1CCN(C(=O)c2cc(S(=O)(=O)Nc3ccc(S(C)(=O)=O)cc3)ccc2Cl)CC1,21,14,9,11,-3,-2,.,.,.
Cc1ccc(O)c(NC(=O)C2CC(c3c(F)cccc3Cl)=NO2)c1 (centres undefined),44*,25,15,2,54*,0,26,.,60*
COc1cc(-c2nc3ccccc3s2)ccc1O,50*,49*,11,26,52*,-1,53*,48*,55*
CN1/C(=C/c2cccc[n+]2CCO)Sc2ccccc21,2,12,28,10,3,-3,.,.,.
CCOC(=O)N1C(=O)[C@](c2ccc(Cl)cc2)(C(C)C)N1C(=O)OCC,42*,39,13,28,61*,-3,42*,.,56*
N/C(=N\OC(=O)c1ccccc1Cl)c1ccc(Cl)cc1,53*,79*,.,14,81*,1,37*,82*,72*
COc1cc(Br)cc(CNc2ccc(F)c([N+](=O)[O-])c2)c1O,55*,44*,6,21,54*,3,33*,40*,56*
SMILES,tim10-1 inh,TIM10 inh,NALP1 inh,NLRP3 yeast inh,tim23-1 inh,V-ATPase pH,tim10-1 conf,tim10 confirm,tim23-1 confirm
Cc1cc(NC(=O)COc2ccc3ccccc3c2)no1,-28,-15,12,15,-3,-2,.,.,.
CCOc1c(Br)cc(/C=C(\C#N)C(=O)NC2CC2)cc1OC,85*,56*,-3,14,87*,-3,78*,67*,84*
Cc1ccc(OCc2cc(C(=O)N3CCC(Oc4cccnc4)CC3)no2)cc1C,36,30,22,22,28,2,.,.,.
COC(=O)[C@@H](Cc1c[nH]c2ccccc12)NC(=O)c1ccc2c(c1)OCO2,11,3,25,9,13,2,.,.,.
NC(=O)CCS(=O)(=O)c1ccc(Cl)cc1,-2,-18,5,6,12,-2,.,.,.
C[C@H](CO)N1C[C@H](C)[C@@H](CN(C)C(=O)Nc2ccccc2)Oc2c(NC(=O)C3CCCCC3)cccc2C1=O,11,-6,.,5,14,-1,.,.,.
O=C(Nc1ccc(Cl)c(Cl)c1)c1csc(-c2ccccc2)n1,10,3,32,-11,-2,1,.,.,.
CN(CC(=O)Nc1cccc(F)c1)C(=O)c1ccccc1Cc1ccccc1,15,8,.,-2,24,-4,.,.,.
O=C(NCCN1CCOCC1)C(=O)NCC1OCCCN1S(=O)(=O)c1cc(F)ccc1F (centres undefined),-20,-13,1,-5,9,0,.,.,.
Cc1ccc(/C=C/C(=O)NC2CCCCCCC2)o1,55*,46*,34,22,52*,0,57*,38*,58*
O=C1NC(Cc2ccc(O)cc2)c2nc3ccc(Br)cc3c(=O)n2-c2ncccc21 (centres undefined),.,.,.,.,.,-2,.,.,.
